The record followed here is PubChem BioAssay (NCATS).

Values without a mark were called inactive. Results filed as inconclusive are left out. Activity calls are given as the source filed them. Unless noted, calls follow the shape of the dose curve; as a rule, active = well fitted curve in the direction sought with a large enough effect; inconclusive = small, poorly fitted or top-dose-only effect, or another doubt; inactive = no such curve, though single readings can be large; an effect the other way counts as inactive or inconclusive.

The target of assay [1] is Cytochrome P450 1A2 (Homo sapiens) (UniProt P05177). The assay is described as follows: p450-cyp1a2 (AID 410; calls by dose curve; also: potency is read from the fitted curve at half-maximal effect). The method, boiled down: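 Luminescent demethylation readout: Luciferin-ME (100uM, equal to Km) turned over by 20nM CYP1A2 for 60 min at room temperature after NADPH regeneration addition, following 10 min compound preincubation. Normalization used 57 uM furafylline as full inhibition.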

The target of assay [2] is Glucocorticoid receptor (Homo sapiens) (UniProt P04150). Kind of assay: GR-GFP Redistribution (AID 450;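 active = compounds whose dose series gives a full or clear partial fitted curve of increased nuclear translocation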; also: potency is read from the fitted curve at half-maximal effect).
Assay [3] shares this target. The assay is described as follows: GR-EFC Redistribution (AID 451; calls by dose curve; also: potency is read from the fitted curve at half-maximal effect). To be noted: CHO-K1 GR-EFC translocation, beta-gal luminescence, 2 h. The procedure, abridged:
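CHO-K1 cells expressing nuclear EA and GR-ED fragments of b-gal; compounds titrated up to 46 uM final, 2 h at 37 C. GR nuclear translocation read as complemented b-gal luminescence after 1 h RT detection.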

In assay [4] the target is Mitogen-activated protein kinase 10 (Mus musculus) (UniProt Q61831). Kind of assay: JNK3 AlphaScreen Assay (AID 530; active = well fitted curve in either direction with a large enough effect, not every such curve was filed as active;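 also: kinase came from lysate of stimulated human HepG2 cells; signal reports phosphorylation of biotinylated GST-cJun 1-79 at Ser73 with 10 µM ATP; series mostly up to about 57 µM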). The method, boiled down: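 Activity was read by AlphaScreen after JNK3-containing HepG2 lysate (cytokine pre-activated) phosphorylated biotinylated GST-cJun with 10 uM ATP at room temperature. Phospho-Ser73 cJun antibody with Protein-A acceptor beads provided detection.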

Assay [5] deals with Cytochrome P450 2C9 (Homo sapiens) (UniProt P11712). The assay is described as follows: qHTS Assay for Inhibitors and Substrates of Cytochrome P450 2C9 (AID 883). Also: nearly all actives have a fitted effect of over 60% in size. Also: potency is read from the fitted curve at half-maximal effect. The procedure, abridged: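 10nM CYP2C9 + 100uM Luciferin-H (=KM), 25mM KPO4; cpd 10 min 37C; NADPH regen, 60 min 37C; stop/detect with P450 Glo-Buffer 20 min; luminescence. Norm. to 57uM sulphaphenazole as full inhibition.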

The target of assay [6] is Cytochrome P450 3A4 (Homo sapiens) (UniProt P08684). The assay is described as follows: qHTS Assay for Inhibitors and Substrates of Cytochrome P450 3A4 (AID 884). Also: nearly all actives have a fitted effect of over 50% in size. Also: potency is read from the fitted curve at half-maximal effect. The method, boiled down: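 Luminescent readout of luciferin produced by CYP3A4 (20 nM) dealkylation of Luciferin-PPXE, 25 uM (its KM). NADPH-driven reaction ran 60 min at RT after 10 min compound preincubation; data scaled to 57 uM ketoconazole as 100% inhibition.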

For assay [7] the target is unchanged. Kind of assay: qHTS Assay for Activators of Cytochrome P450 3A4 (AID 885). Also: nearly all actives have a fitted effect of over 65% in size. The method, boiled down:
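CYP3A4 activity: Luciferin-PPXE O-dealkylation, 25uM substrate, 200mM KPO4, RT throughout. Read-out is luciferase luminescence; higher values reflect activation.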

Assay [8] concerns the target Cytochrome P450 2C19 (Homo sapiens) (UniProt P33261). Kind of assay: qHTS Assay for Inhibitors and Substrates of Cytochrome P450 2C19 (AID 899). Also: nearly all actives have a fitted effect of over 60% in size. Also: potency is read from the fitted curve at half-maximal effect. The method, boiled down: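 Luminescent read-out of luciferin formed from Luciferin-H EGE (10uM, equal to KM). Enzyme 5nM in 50mM KPO4; compound added, 10 min at 37C, then NADPH regenerating system for 60 min at 37C. Full inhibition defined by 57uM ketoconazole.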

In assay [9] the target is DNA dC->dU-editing enzyme APOBEC-3G (Homo sapiens) (UniProt Q9HC16). The assay is described as follows: qHTS for inhibitors of Vif-A3G interactions: Validation (AID 588379). The method, boiled down:
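Yellow fluorescence (Ex 488, Em 500-530) of Vif-coexpressing HeLa A3G-eYFP cells, scanned by Acumen cytometer, reports blocked A3G degradation. Cells plated at 700/well overnight at 37 deg C before compound addition, then a further overnight compound incubation at 37 deg C.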

The target of assay [10] is Cytochrome P450 2D6 (Homo sapiens) (UniProt P10635). The assay is described as follows: qHTS Assay for Inhibitors and Substrates of Cytochrome P450 2D6 (AID 891). Also: nearly all actives have a fitted effect of over 60% in size. Also: potency is read from the fitted curve at half-maximal effect. The method, boiled down: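 Luminescent read-out of luciferin formed by 5 nM human CYP2D6 demethylating 30 uM Luciferin-ME EGE (Km level) over 60 min at room temperature after NADPH regeneration addition. Data normalized to full inhibition by 1.43 uM quinidine.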

Assay [11] deals with 3',5'-cyclic-AMP phosphodiesterase 4B (Homo sapiens) (UniProt Q07343). Kind of assay: qHTS Assay for Inhibitors of PDE-IV (AID 607; active = well fitted activation curve with a large enough effect in the main read-out, with a control signal flat, not every such curve was filed as active). The procedure, abridged:
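ACTOne HEK293 cells carry a modified cAMP-gated CNG channel and express endogenous PDE4; plated 1000 cells/well, compounds up to 22.9 uM final. Membrane-potential dye fluorescence (ex 535/em 590) was read; parental cells received 10 uM forskolin + 100 uM RO 20-1724.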

For assay [12], the target named is Ubiquitin carboxyl-terminal hydrolase 1 (Homo sapiens) (UniProt O94782). Kind of assay: Inhibitors of USP1/UAF1: Pilot qHTS (AID 504865).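 Also: rhodamine fluorescence freed from ubiquitin-rhodamine substrate followed over time; top concentration of the series differs between compounds; nearly all actives have a fitted effect of over 35% in size.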 The procedure, abridged:
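Deubiquitinase activity followed as kinetic rhodamine fluorescence release from 150 nM Ub-Rho. 1 nM USP1/UAF1 with compound, after 15 min room-temperature preincubation, in HEPES pH 7.8 buffer containing TCEP, EDTA, BSA and Tween-20.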

Cytochrome P450 3A4 (Homo sapiens), sequence (P08684 whole entry, looked up): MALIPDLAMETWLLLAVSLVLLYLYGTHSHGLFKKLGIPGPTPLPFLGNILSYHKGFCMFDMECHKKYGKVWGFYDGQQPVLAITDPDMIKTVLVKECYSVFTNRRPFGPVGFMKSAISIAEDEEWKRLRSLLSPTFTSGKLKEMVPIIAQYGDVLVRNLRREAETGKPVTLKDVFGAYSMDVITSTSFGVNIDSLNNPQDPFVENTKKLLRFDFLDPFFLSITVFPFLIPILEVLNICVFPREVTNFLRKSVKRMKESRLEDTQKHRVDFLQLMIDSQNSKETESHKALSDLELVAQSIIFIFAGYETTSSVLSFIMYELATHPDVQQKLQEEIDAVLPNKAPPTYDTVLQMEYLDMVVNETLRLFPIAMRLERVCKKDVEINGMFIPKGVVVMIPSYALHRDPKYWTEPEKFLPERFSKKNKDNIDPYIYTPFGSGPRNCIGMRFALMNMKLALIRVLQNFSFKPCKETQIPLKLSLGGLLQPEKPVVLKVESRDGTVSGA
3',5'-cyclic-AMP phosphodiesterase 4B (Homo sapiens), sequence (Q07343 whole entry, looked up): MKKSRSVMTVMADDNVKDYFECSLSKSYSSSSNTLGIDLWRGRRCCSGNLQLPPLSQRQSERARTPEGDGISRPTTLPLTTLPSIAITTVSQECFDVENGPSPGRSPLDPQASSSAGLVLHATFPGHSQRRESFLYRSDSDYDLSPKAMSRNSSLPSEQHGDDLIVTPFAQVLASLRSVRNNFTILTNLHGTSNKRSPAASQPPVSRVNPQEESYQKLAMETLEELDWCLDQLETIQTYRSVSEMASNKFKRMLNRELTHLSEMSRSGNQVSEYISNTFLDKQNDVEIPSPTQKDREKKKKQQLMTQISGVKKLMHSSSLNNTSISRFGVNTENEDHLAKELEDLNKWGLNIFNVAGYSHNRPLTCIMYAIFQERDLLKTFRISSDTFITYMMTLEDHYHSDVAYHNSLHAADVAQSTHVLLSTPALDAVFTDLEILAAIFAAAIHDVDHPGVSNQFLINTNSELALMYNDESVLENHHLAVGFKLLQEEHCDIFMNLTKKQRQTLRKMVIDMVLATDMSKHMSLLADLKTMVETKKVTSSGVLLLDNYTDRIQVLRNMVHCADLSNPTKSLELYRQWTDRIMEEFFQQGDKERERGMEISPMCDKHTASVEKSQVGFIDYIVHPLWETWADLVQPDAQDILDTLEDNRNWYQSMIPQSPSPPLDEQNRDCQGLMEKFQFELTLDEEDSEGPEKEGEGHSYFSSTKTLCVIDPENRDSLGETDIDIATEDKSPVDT
Cytochrome P450 1A2 (Homo sapiens), sequence (P05177 whole entry, looked up): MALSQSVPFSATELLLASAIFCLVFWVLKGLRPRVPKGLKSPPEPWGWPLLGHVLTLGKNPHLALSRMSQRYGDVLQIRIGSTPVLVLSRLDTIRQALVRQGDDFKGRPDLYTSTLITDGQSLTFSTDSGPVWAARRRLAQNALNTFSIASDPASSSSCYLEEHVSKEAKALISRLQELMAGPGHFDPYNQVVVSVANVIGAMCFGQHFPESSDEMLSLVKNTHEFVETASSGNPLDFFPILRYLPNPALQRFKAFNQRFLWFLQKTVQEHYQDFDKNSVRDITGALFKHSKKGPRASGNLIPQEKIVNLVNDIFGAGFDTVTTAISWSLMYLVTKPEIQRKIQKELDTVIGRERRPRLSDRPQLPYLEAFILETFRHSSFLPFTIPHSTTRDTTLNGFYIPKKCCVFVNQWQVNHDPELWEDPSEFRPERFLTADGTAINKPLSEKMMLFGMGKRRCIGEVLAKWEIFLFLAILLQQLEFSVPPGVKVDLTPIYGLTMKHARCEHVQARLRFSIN
Glucocorticoid receptor (Homo sapiens), sequence (P04150 whole entry, looked up): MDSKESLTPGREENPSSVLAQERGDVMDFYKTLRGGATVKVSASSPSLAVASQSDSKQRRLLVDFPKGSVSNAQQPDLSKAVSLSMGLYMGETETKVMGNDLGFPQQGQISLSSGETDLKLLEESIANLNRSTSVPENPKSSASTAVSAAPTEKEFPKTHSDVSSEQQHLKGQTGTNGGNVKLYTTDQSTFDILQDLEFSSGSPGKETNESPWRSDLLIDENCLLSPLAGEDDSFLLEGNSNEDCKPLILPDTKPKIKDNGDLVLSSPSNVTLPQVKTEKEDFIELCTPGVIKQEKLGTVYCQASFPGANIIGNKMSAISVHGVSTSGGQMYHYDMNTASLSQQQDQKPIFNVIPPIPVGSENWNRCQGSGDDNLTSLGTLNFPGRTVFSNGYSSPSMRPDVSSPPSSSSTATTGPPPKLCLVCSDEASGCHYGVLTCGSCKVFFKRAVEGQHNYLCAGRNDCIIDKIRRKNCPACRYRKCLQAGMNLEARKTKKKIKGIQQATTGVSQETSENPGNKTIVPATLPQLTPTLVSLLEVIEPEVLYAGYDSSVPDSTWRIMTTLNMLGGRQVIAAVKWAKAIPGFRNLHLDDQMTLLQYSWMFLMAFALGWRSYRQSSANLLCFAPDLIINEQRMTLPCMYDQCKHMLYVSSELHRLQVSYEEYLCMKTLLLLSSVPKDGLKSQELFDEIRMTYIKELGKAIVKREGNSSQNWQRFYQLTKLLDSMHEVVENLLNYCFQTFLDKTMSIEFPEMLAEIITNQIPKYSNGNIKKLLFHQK
Cytochrome P450 2C19 (Homo sapiens), sequence (P33261 whole entry, looked up): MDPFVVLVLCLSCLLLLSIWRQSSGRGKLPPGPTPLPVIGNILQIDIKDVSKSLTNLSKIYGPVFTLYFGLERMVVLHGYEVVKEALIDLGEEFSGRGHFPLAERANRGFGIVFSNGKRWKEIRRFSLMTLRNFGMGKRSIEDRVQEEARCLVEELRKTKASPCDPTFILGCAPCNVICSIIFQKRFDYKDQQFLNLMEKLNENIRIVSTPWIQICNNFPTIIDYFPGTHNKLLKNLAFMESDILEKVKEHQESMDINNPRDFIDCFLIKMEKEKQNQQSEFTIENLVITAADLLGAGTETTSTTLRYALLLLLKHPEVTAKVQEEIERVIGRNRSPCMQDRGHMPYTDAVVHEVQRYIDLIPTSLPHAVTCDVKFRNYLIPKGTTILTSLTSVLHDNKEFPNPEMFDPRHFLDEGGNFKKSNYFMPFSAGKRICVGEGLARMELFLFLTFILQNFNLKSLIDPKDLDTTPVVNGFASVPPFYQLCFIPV
DNA dC->dU-editing enzyme APOBEC-3G (Homo sapiens), sequence (Q9HC16 whole entry, looked up): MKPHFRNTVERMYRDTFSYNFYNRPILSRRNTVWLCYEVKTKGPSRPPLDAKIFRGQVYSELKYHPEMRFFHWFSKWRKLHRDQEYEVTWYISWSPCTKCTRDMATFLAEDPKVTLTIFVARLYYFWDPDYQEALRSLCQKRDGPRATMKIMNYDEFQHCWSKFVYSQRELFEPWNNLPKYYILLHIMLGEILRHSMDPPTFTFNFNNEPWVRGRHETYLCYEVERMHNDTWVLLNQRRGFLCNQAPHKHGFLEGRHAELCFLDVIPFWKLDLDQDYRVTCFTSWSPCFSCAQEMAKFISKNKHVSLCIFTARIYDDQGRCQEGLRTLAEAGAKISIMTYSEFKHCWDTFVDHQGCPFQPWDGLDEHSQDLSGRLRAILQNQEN
Cytochrome P450 2C9 (Homo sapiens), sequence (P11712 whole entry, looked up): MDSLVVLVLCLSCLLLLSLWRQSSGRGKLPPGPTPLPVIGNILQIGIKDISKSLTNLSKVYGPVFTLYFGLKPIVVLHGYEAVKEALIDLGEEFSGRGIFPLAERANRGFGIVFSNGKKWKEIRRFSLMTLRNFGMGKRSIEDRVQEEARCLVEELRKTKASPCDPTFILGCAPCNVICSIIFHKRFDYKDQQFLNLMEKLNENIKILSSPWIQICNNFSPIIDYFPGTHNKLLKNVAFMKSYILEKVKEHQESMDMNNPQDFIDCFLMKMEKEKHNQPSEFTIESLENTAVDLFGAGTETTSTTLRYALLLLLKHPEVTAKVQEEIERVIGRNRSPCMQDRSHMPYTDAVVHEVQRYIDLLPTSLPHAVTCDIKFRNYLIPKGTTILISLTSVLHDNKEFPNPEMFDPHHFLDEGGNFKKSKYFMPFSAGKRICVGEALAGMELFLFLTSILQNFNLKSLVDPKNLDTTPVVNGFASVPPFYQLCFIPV
Cytochrome P450 2D6 (Homo sapiens), sequence (P10635 whole entry, looked up): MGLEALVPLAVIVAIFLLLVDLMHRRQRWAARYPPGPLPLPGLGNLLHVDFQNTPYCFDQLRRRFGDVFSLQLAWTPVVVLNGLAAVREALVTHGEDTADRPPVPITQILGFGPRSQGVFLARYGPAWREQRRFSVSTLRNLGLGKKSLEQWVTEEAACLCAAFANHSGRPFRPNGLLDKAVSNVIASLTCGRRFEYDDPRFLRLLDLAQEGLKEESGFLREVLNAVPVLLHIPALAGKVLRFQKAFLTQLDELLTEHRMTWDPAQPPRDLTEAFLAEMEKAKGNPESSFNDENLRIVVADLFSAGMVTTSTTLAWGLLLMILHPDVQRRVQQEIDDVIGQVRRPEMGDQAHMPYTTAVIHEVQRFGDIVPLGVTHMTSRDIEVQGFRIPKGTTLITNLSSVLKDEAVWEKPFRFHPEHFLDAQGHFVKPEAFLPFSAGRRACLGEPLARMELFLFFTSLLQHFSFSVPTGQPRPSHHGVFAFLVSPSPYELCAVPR

As for `COc1cccc2oc(-c3ccc(O)cc3)cc(=O)c12`, the Potency in [1] was 0.398 µM (active); in assay [2] it was above 46 µM; in [3] it was above 46 µM; in assay [5], 12.6 µM (active); in assay [6], 15.8 µM (active); in [8] it was 10 µM (active). The Potency entry in assay [4] and in [7] was “inactive” in each case. The compound was called inactive in assay [9].

In the case of `COc1ccccc1-c1cc(=O)c2cc(O)ccc2o1`, the Potency was 0.2 µM (active) in [1]; above 46 µM in [2]; above 46 µM in [3]; 12.6 µM (active) in assay [6]; 0.398 µM (active) in [8]. Moreover, the Potency entry in [4], in assay [5], in assay [7] and in [10] was “inactive” throughout. Moreover, the call in assay [9] was inactive.

Take `COc1ccc(OC)c([C@H]2Nc3ccccc3NC3=C2C(=O)CC(C)(C)C3)c1Br`: the Potency is 20 µM (active) in assay [1]; above 46 µM in assay [2]; above 46 µM in assay [3]; 31.6 µM (active) in [5]; 3.16 µM (active) in assay [8]. In addition, the Potency entry in assay [4], in assay [11] and in assay [10] was “inactive” each time.

As to `O=c1c(O)c(-c2ccc(O)cc2)oc2cc(O)ccc12`, the Potency in assay [1] is 0.1 µM (active); in [2], above 46 µM; in [3], above 46 µM; in assay [5], 10 µM (active); in assay [8], 15.8 µM (active). For the same compound, the Potency result in assay [4], in assay [11] and in assay [7] was “inactive” throughout. In assay [9], the compound was called inactive.

As to `CC1(C)[C@@H](O)CC[C@@]2(C)[C@H]1CC[C@]1(C)[C@H]2C(=O)C=C2[C@@H]3C[C@@](C)(C(=O)O)CC[C@]3(C)CC[C@@]21C`, the Potency entry in assay [1], in assay [4], in assay [11], in assay [5] and in assay [10] was “inactive” each time. Besides, the Potency in assay [2] and in assay [3] was above 46 µM in each case.

For the compound `Nc1ccccc1C(=O)C[C@@H](N)C(=O)O`, the Potency result in assay [1], in assay [4], in [11], in assay [5], in assay [10] and in assay [8] was “inactive” in each case. The Potency in assay [2] and in assay [3] was above 46 µM each time.

Consider `Cn1ccc(O)c(C#N)c1=O`, for which the Potency entry in assay [1], in assay [4], in assay [11], in assay [5], in assay [6] and in assay [10] was “inactive” throughout. For the same compound, the Potency result in assay [8] is “inactive”. The Potency in [2] and in assay [3] was above 46 µM in each case. Besides, the result in assay [9] was inactive.

On to `COc1cc(O)c2c(=O)cc(-c3ccccc3)oc2c1`, for which the Potency in assay [1] is 0.0251 µM (active); in assay [2] it was above 46 µM; in assay [3], above 46 µM; in [6], 10 µM (active). In addition, the Potency entry in assay [4], in assay [7] and in [10] was “inactive” in each case. The compound was classed as inactive in [9].

As to `COc1ccccc1C[C@@H](Cc1nc2ccccc2[nH]1)c1nc2ccccc2[nH]1`, the Potency in [1] is 10 µM (active); in [2], above 46 µM; in assay [3] it was above 46 µM; in assay [5] it was 12.6 µM (active); in [10], 0.01 µM (active); in [8], 1.58 µM (active). Further, the Potency entry in assay [4] and in assay [11] was “inactive” each time.

For the compound `O=c1c2ccccc2oc2cc(O)c([C@@H]3COC[C@@H](CO)[C@@H](O)[C@@H](O)[C@H]3O)c(O)c12`, the Potency entry in assay [1], in assay [4], in assay [11], in [5], in assay [10] and in assay [8] was “inactive” throughout. Further, the Potency in [2] and in assay [3] was above 46 µM each time.

Take `COc1cc2c(cc1OC)C(=O)N(C)CC2`: the Potency in [1] is 2 µM (active); in [2], above 46 µM; in assay [3] it was above 46 µM. In addition, the Potency entry in assay [4], in [5], in assay [6] and in [10] was “inactive” throughout. Also, in assay [9], the result was inactive.

`C[C@@H]1C(=O)O[C@@H]2C[C@@]34[C@H]5C[C@@H](C(C)(C)C)[C@@]36[C@@H](OC(=O)[C@@H]6O)O[C@]4(C(=O)O5)[C@@]12O`: the Potency entry in [1] and in assay [4] was “inactive” each time. Besides, the Potency in [2] and in [3] was above 46 µM in each case.

On to `O=c1cc(-c2ccccc2O)oc2cc(O)cc(O)c12`, for which the Potency in assay [1] is 0.251 µM (active); in [2], above 46 µM; in [3], above 46 µM; in [5] it was 5.01 µM (active); in assay [6], 3.98 µM (active). Moreover, the Potency entry in assay [4], in [11] and in assay [7] was “inactive” in each case. Moreover, the call in [9] was inactive.

Regarding `O[C@@H]1CC[C@H]2Cc3ccccc3N=C21`, the Potency is 15.8 µM (active) in assay [1], above 46 µM in assay [2] and above 46 µM in assay [3]. Also, the Potency entry in [4], in assay [11] and in assay [5] was “inactive” each time.

For `CN(CCc1ccc(Cl)c(Cl)c1)CCN1CCCCCC1`, the Potency in assay [1] was 31.6 µM (active); in assay [2] it was above 46 µM; in [3], above 46 µM; in [10], 0.126 µM (active). The Potency result in [4], in [7] and in [12] was “inactive” throughout. Moreover, in assay [9], the compound was called inactive.

Regarding `CN1CCc2cc3c(cc2C(=O)Cc2ccc4c(c2C1)OCO4)OCO3`, the Potency in [1] is 39.8 µM (active); in [2] it was above 46 µM; in assay [3], above 46 µM; in assay [10], 0.0501 µM (active); in assay [8], 10 µM (active). The Potency result in assay [4], in [5] and in assay [7] was “inactive” in each case. Also, the compound was called inactive in assay [9].

For `COc1cc2oc(-c3ccccc3)cc(=O)c2cc1O`, the results for the Potency in assay [1], in assay [2] and in assay [3] were 1 µM (active), above 46 µM and above 46 µM, respectively. The Potency result in [4], in [11], in assay [5] and in [6] was “inactive” each time. For the same compound, the compound was classed as inactive in [9].
